From PubChem BioAssay (NCI)
This is part of a sample that, as a whole, favours compounds with a hit. Of some 83,000 tested, about 20% had one in any assay.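 Growth was measured after 48 h exposure to one concentration of compound in 96-well plates. Values under 10 count as active.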 The source made the active and inactive calls.

Each molecule was assayed on MCF7 breast (assay: NCI-60 one-dose screen, 48 h (100 = growth as untreated, 0 = no growth, -100 = all killed)). Conditions: 10 µM unless noted.

Q: With `NCCNc1nc(Nc2ccc(-c3nc4ccccc4[nH]3)cc2)c2cn[nH]c2n1` as the molecule, how does the growth read?
A: Its growth is 39.2% (inactive).

Q: `Cc1cc(C)nc(SC2=C(Nc3ccc(C)c(Cl)c3)C(=O)N(Cc3ccccc3)C2=O)n1` was tested. Which growth did it give?
A: Its growth is 39.6% [30 µM] (inactive).

Q: Which growth does the source give for `O=c1c(F)cn(Cc2ccccc2CCl)c(=O)n1Cc1ccccc1CCl` here?
A: Its growth is -47.7% (active).

Q: Which growth does the source give for `COc1ccc(C(=O)COc2cccc(/C=C3\CSc4ccccc4C3=O)c2)cc1` here?
A: Its growth is -79.8% (active).

Q: For `CCOC(=O)c1sc(Nc2ccc(Cl)cc2)nc1C`, which growth is on record?
A: The growth was 13% (inactive).

Q: How did the growth turn out when `CC/C=C\C[C@H]1C/C=C2/C(=O)C=C[C@H]2C/C=C\CCCC(=O)O1` was run?
A: Its growth is 46.2% (inactive).

Q: For `Cc1cc(C)nc(SC2=C(Nc3cccc(Cl)c3C)C(=O)N(Cc3ccccc3)C2=O)n1`, which growth is on record?
A: The growth was 30.7% [30 µM] (inactive).

Q: Which growth does the source give for `C(=C\c1nccc2c1[nH]c1ccccc12)/c1ccccc1` here?
A: The growth was 8.84% (active).

Q: How did the growth turn out when `CCCc1cc(=O)n2c(C(=O)Nc3ccc(F)cc3)c(C(=O)Nc3ccc(F)cc3)sc2n1` was run?
A: The growth was 62.6% [30 µM] (inactive).

Q: For `COc1ccccc1Nc1nc(-c2cc3cccc(C(F)(F)F)c3oc2=O)cs1`, which growth is on record?
A: The growth was 15.7% (inactive).

Q: With `CC(C)(CCCN=C(N)Nc1ccc(Cl)cc1)c1ccc(F)cc1` as the molecule, how does the growth read?
A: Its growth is 52.9% (inactive).

Q: With `O=C1/C(=C/c2ccccc2O)N=C2SCCCN12` as the molecule, how does the growth read?
A: The growth was 92.2% (inactive).

Q: `COc1cccc(-c2nc(SCC(=O)Nc3ccc(C(=O)/C=C/c4ccc(OC)c(OC)c4)cc3)[nH]c(=O)c2C#N)c1` was tested. Which growth did it give?
A: The growth was 82.4% (inactive).

Q: For `O=c1oc2c(C(F)(F)F)cccc2cc1-c1csc(Nc2ccc(OCCF)cc2)n1`, which growth is on record?
A: Its growth is 15.3% (inactive).

Q: Which growth does the source give for `Cc1nc(Nc2ccc(F)c(Cl)c2)sc1C(=O)O` here?
A: Its growth is 11.9% (inactive).

Q: For `CCOc1nc(-c2ccccc2)cc2c(O)c(C(=O)O)[nH]c(=O)c12`, which growth is on record?
A: The growth was 103% (inactive).

Q: How did the growth turn out when `CC/C=C\C[C@H](O)C/C=C1/C(=O)C=C[C@@]1(C)C/C=C\CCCC(=O)OC` was run?
A: The growth was 92.8% (inactive).

Q: With `COc1ccc(C(=O)COc2ccc(/C=C3\COc4ccc(OC)cc4C3=O)cc2)cc1` as the molecule, how does the growth read?
A: Its growth is 34.2% (inactive).

Q: How did the growth turn out when `CN1CCN(c2ccc3nc(-c4ccc(OCCCCN5CCN(CCCCN6C(=O)c7cccc8cccc(c78)C6=O)CC5)cc4)[nH]c3c2)CC1` was run?
A: The growth was 68.5% (inactive).

Q: How did the growth turn out when `O=C1c2c(O)cc(O)cc2-c2c(-c3ccc(O)cc3)oc3cc(O)cc1c23` was run?
A: Its growth is 33.2% (inactive).
